# Compound activity: PubChem BioAssay, National Center for Advancing Translational Sciences (NCATS)
# AmpC no deterg: inhibitors of E. coli AmpC beta-lactamase without detergent. P00811. AmpC nitrocefin hydrolysis, absorbance 480 nm, 0.0001% Triton. Potency, µM (titrated, usually from 57.1 µM), inactives show at the highest dose activity change, negative = inhibition, hits mostly inhibitors. actives 0.52% (n = 330,000);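 also: plate controls were no compound for no effect and no enzyme for full effect; nearly all actives have a fitted effect of over 20% in size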
# Target sequence (P00811 whole entry, looked up): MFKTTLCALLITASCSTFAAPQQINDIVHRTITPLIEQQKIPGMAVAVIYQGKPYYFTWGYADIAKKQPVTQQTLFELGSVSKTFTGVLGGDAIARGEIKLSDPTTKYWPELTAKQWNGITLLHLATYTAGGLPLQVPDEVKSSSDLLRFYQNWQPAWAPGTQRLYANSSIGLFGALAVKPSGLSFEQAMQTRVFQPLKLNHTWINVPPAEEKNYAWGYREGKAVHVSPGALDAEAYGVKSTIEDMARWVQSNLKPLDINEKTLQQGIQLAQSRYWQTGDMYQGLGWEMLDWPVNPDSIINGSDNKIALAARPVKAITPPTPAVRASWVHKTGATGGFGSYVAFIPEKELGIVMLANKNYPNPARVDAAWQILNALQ
#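 20 mM phosphate pH 7.0 + 0.01% (detergent screen) or 0.0001% Triton X-100; 5.3 nM AmpC reagent; cpd preinc 15 min RT; nitrocefin (800 uM stock) to start; A480 q20 s × 4 min; Activity was normalised to no-enzyme and no-compound control wells.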
# AmpC detergent: AmpC beta-lactamase inhibition with detergent present; AmpC hydrolysis of nitrocefin, absorbance 480 nm, 0.01% Triton; AID 485294; Potency, µM (highest dose often 114 µM), for the others: top-dose activity change, negative = inhibition, hits mostly inhibitors; P00811; actives 0.041% (n = 370,000);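 also: 0% = no-compound wells and -100% = no-enzyme wells; nearly all actives have a fitted effect of over 25% in size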
#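 AmpC (5.3 nM in the dispensed reagent) in 20 mM phosphate pH 7.0 with 0.01% (detergent screen) or 0.0001% Triton X-100 was preincubated with compounds for 15 min at room temperature. Nitrocefin was then added from an 800 uM solution, and hydrolysis was followed at 480 nm.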
# Sm TGR inh: inhibitors of Schistosoma mansoni thioredoxin glutathione reductase | purified TGR, DTNB reduction, TNB absorbance 405 nm | actives 3% (n = 360,000) | Potency, µM (series often up to 114 µM), for inactives: at the highest dose activity change, negative = inhibition, actives largely listed as inhibitors | Q962Y6 | AID 485364; also: nearly all actives have a fitted effect of over 60% in size
#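 First, TGR (20 nM dispensed) and NADPH were mixed with compound. Second, a 15 min room-temperature incubation followed. Third, further NADPH and then DTNB were added to start the reaction. Finally, TNB absorbance was monitored kinetically.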
# * marks the source's active call; other numbers are inactive results; ? = inconclusive; . = no result given. Only some compounds are listed: those with a hit (about 3.3% of all), similar ones and a draw of the others. Calls follow the shape of the dose curve; as a rule, active = well fitted curve in the direction sought with a large enough effect; inconclusive = small, poorly fitted or top-dose-only effect, or another doubt; inactive = no such curve, though single readings can be large; an effect the other way counts as inactive or inconclusive. Unless noted, % is scaled to controls: 0 for no effect and ±100 for the full control effect; potency is read from the fitted curve at half-maximal effect.
SMILES,AmpC no deterg,AmpC detergent,Sm TGR inh
Cc1cccc(C)c1OC(=O)CN1C(=O)c2ccccc2C1=O,-16%,-11%,8%
Cc1ccc(NC(=O)Cn2nnc(-c3nc(-c4ccc(Cl)cc4)no3)c2N)cc1C,.,12%,-1%
CCC(C)NC(=O)c1cn(-c2cccc(OC)c2)c(=O)c2ccccc12 (stereo not given),-16%,-5%,9%
CCn1c(N2CCN(CC(=O)c3ccc(OC)cc3)CC2)nc2ccccc21,45%,-11%,-36%
COc1cc2cc(CCCOC(=O)c3ccco3)oc(=O)c2cc1OC,14%,7%,50µM*
CCS(=O)(=O)c1ncc(Cl)c(C(=O)Nc2ccc(S(=O)(=O)N(C)c3ccccc3)cc2)n1,25%,3%,0.5µM*
CSc1c(CC(=O)Nc2ccc(F)cc2)n(Cc2ccccc2)c2ccccc12,-32%,-2%,4%
COc1ccc2c(c1)C1(Nc3ccccc3-c3nc4ccccc4n31)C(=O)N2 (stereo not given),20µM*,-10%,-5%
CCOC(=O)c1sc(N2C(=O)C(O)=C(C(=O)c3ccc(C)o3)C2c2ccc(OC)c(OC)c2)nc1C (stereo not given),-1%,0%,-2%
CCCOc1ccc(-c2cccc(NS(=O)(=O)c3cccs3)c2)nn1,.,-8%,5%
CC(C)(C)OC(=O)C[C@H]1C/C=C\C[C@@H](CC(=O)N[C@H](CO)Cc2ccccc2)C(=O)N2CCC[C@H]2COC1=O,193%,.,.
O=C(Nc1ccc2c(c1)OCO2)c1ccccc1,11%,-6%,2%
CCOc1ccccc1NC(=O)CN1C(=O)COc2ccc(S(=O)(=O)N3CCOCC3)cc21,17%,1%,-9%
O=C(O)c1ccc(S(=O)(=O)/N=C2\C=C(Nc3ccccc3F)C(=O)c3ccccc32)cc1,-21%,3%,45µM*
C[n+]1ccccc1/C=C/c1ccc(C#N)cc1,-19%,-15%,45µM*
O=[N+]([O-])c1ccc(-c2ccccc2)c([As](=O)(O)O)c1,-14%,7%,2µM*
O=C(O)c1ccc(CN2C(=O)c3ccc(C(=O)O)cc3C2=O)cc1,-2%,-4%,-9%
Cc1ccc(S(=O)(=O)/N=C(/Nc2cccc(C(=O)O)c2)c2ccccc2)cc1,-10%,-2%,0%
Cc1c(C(=O)N(C)Cc2nc3ccccc3c(=O)[nH]2)oc2ccccc12,-19%,.,.
O=C(NCCc1csc(-c2cccnc2)n1)c1ccc(Br)o1,0%,-6%,28µM*
Cc1ccc(S(=O)(=O)N2CCCN(C(C)c3nc4ccccc4c(=O)[nH]3)CC2)cc1 (stereo not given),-17%,-1%,?
COc1cccc(/C=C/C(=O)c2ccc3c(c2)OCO3)c1OC,-6%,4%,-19%
C[C@H]1c2cccc(O)c2C(O)=C2C(=O)[C@]3(O)C(O)=C(C(N)=O)C(=O)[C@@H](N(C)C)C3[C@@H](O)C21 (stereo not given in full),-38%,-19%,-15%
Cn1ccc2cc(S(=O)(=O)N3CCCN(C(=O)Nc4ccc(Br)cc4)CC3)ccc21,.,-2%,-10%
COCCNC(=S)NC(=O)c1ccc(C(C)(C)C)cc1,-12%,-1%,40µM*
SMILES,AmpC no deterg,AmpC detergent,Sm TGR inh
C[C@H]1CN(CCc2ccccc2)C(=O)[C@@H]1CC(=O)NCc1ccccc1,17%,-7%,0%
CN1C(=O)NC(c2ccc(Cl)cc2)C2=C1CC(C)(C)CC2=O (stereo not given),-5%,-6%,-1%
Clc1ccc(-c2nnc3sc(-c4ccccn4)nn23)cc1,-10%,-12%,-17%
COc1cccc(-c2nc(CS(=O)CC(=O)NCc3ccccc3Cl)c(C)o2)c1 (stereo not given),70%,4%,32µM*
Cc1ccc(C)c(NC(=O)CN(C)C(C)C(=O)N2CC(C)CC(C)C2)c1 (stereo not given),175%,-15%,-18%
O=C(CN1C(=O)c2ccccc2C1=O)OCC(=O)N1CCN(c2ccccc2)CC1,-2%,-9%,8%
CC1(C)Cc2c(C#N)c(N3CCN(C(=O)c4ccccc4Cl)CC3)nc(-c3ccco3)c2CS1,50%,-8%,3.5µM*
CC(C)(C)n1ncc2c(=O)n(CC(=O)NCc3ccc(F)cc3)cnc21,-14%,-3%,6%
C#CCOCCOCCOCCNc1nc(N2CCN(C(=O)Cn3cc(CCCCN)nn3)CC2)nc(N2CCN(C(=O)[C@H](CCCCN)n3cc(CCCC)nn3)CC2)n1,223%,-1%,0%
CC1(CCl)CN1S(=O)(=O)c1ccccc1 (stereo not given),-2%,4%,40µM*
O=C(CNC(=O)c1cccc(Br)c1)N/N=C/c1cccs1,-28%,?,-20%
CCOC(=O)N1CCC(NC(=O)CS(=O)(=O)Cc2nc(-c3cccc(Cl)c3)oc2C)CC1,151%,-8%,35µM*
CCN(CC)Cc1c(C(=O)N2CCc3ccccc3C2)nc2ccc(Cl)cn12,41%,-12%,-30%
CCc1cc(C(c2ccccn2)N2CCN(C)CC2)c(NC(=O)c2ccccc2)s1 (stereo not given),87%,?,11µM*
Brc1ccc(-c2nn3c(-c4ccco4)nnc3s2)o1,-13%,-13%,8.9µM*
CCCN(C(=O)c1cccc(S(=O)(=O)N2CCN(C)CC2)c1)c1c(N)n(Cc2ccccc2)c(=O)[nH]c1=O,-48%,-17%,1%
CC(=O)N1CCC2(CC1)CC(=O)c1cc(OCC(=O)NCc3ccc(C)cc3)ccc1O2,102%,-10%,1%
Cc1cc(C)c2c(N)c(C(=O)Nc3ccc([N+](=O)[O-])cc3)sc2n1,-12%,1%,3%
COc1cccc(-n2c(C)c3c(OC)cccc(=O)c3c2C)c1,-24%,2%,22µM*
Cc1ccc(CNC(=O)c2ccc(CSCc3ccc(Cl)cc3)o2)cc1,.,10%,40µM*
Cc1ccc(C(=O)CSc2nsc(C)c2C#N)cc1,0.25µM*,4%,1%
CC(=O)c1cccc(OCC(=O)N(C)CC(=O)Nc2ccc(F)cc2)c1,-5%,4%,3%
CCCOc1cccc(C(=O)N(Cc2ccc(C)o2)C2CCS(=O)(=O)C2)c1 (stereo not given),.,16%,2%
CCc1nc(N2CCN(C(=O)c3ccco3)CC2)c(C#N)c2c1COC(C)(C)C2,58%,-12%,0%
CC(=O)NCc1ccc(C(=O)COC(=O)COc2ccc(Cl)c(C)c2)s1,92%,.,.
O=S(=O)(CCSc1nc2ccccc2s1)c1nc2ccccc2s1,-39%,2%,0.1µM*
CC1(C)CC(=O)C(C=NCCN2CCN(C(=O)c3ccc(Br)cc3)CC2)=C(O)C1,66%,1%,28µM*
Cc1cccc(NC(=S)NCc2ccco2)c1C,-13%,6%,-10%
O=C(CN1CCN(c2ccc([N+](=O)[O-])cc2)CC1)c1ccccc1,-58%,-5%,11µM*
CCn1nc(C)cc1C(=O)NC1CCCc2c1cnn2-c1cc(F)cc(F)c1 (stereo not given),104%,4%,?
